The values that follow come from ChEMBL document CHEMBL3988442, “University of Dundee, Small-Polar-MMV Screening Library” (2021).

The whole screen tested about 48,000 compounds, of which about 13,000 (27%) showed an effect of 50% or more. This is one part of the list.

For the test, the system named is Wolbachia pipientis. The test is described as follows: Anti-Wolbachia Cell-Based Screen. Type of test: functional. Also noted: scale not given: in the data most compounds retested in dose-response had high values. The settings on record: 5 µM.
In the case of `CCN(C)S(=O)(=O)N(CC)Cc1cccc(-c2ccncc2)c1`, the “Percent Effect” value was 31.71%.

With `O=C1CC(NCc2cnc(C3CCCCC3)nc2)CN1c1ccccc1` (stereo not given), the “Percent Effect” value is on record as -13.32%. The value for `Cc1cccc2cc(C(=O)N3CCN(S(=O)(=O)N(C)C)CC3)n(C)c12` was -7.336%; that for `Cc1noc(C)c1CN1CCC2(CC1)CN(c1ccccn1)CCO2.O=C(O)C(F)(F)F.O=C(O)C(F)(F)F` was -6.126%; that for `Cc1nc(C2CCNCC2)cc(N2CCCC(C(=O)NCCCO)C2)n1` (stereo not given) was 12.53%.

Take `Cn1cnc(-c2ccc(F)cc2)c1NC(=O)CCNC(=O)C(C)(C)C`: the “Percent Effect” value was -6.706%. As for `CCN(CCn1cccn1)C(=O)CN1C(=O)OC[C@@H]1C(C)C`, the figure is -18.11%; as for `NC(=O)C1CN(c2ncnc3c2Cc2ccccc2OC3)CCO1` (stereo not given), -2.361%; as for `Fc1cccnc1OC[C@@]12CCO[C@@H]1CCN(CC1CCOCC1)C2.O=C(O)C(F)(F)F.O=C(O)C(F)(F)F`, 11.98%. For `O=C(Cc1ccccn1)N1CCc2ncnc(N3CCCC3)c2CC1.O=C(O)C(F)(F)F`, the “Percent Effect” value was -1.895%. The value for `Cc1ccc(C(CNC(=O)NCc2cc[nH]n2)N2CCOCC2)o1` (stereo not given) was -7.152%.

As for `Cc1csc(CN2CCC(C(=O)O)(n3ccc(-c4ccco4)n3)CC2)n1`, the “Percent Effect” value turned out to be 105%. The value for `CCN(C)C[C@@H]1CN(C(=O)c2cc(C(F)(F)F)n[nH]2)C[C@@H]1CO` was 95.2%; that for `COc1ncc(C(=O)NCc2ccc(Br)cc2)cn1` was 4.726%.

For `COC[C@@]12CC[C@@H](N3CCOCC3)C[C@H]1CCN(c1cc(C)ccn1)C2`, the “Percent Effect” value was -3.135%. In the case of `Cc1ccc(C(=O)N2CCC(C(F)(F)F)CC2)cc1N1CCNC1=O`, the “Percent Effect” value was 18.95%. For the compound `Cc1ccc(S(=O)(=O)NC(=O)COc2cccc(C#N)c2)c(C)c1`, the “Percent Effect” value is on record as 41.14%. The value for `O=C(Nc1cc(Cl)ccc1N1CCCCC1)c1ccccn1` was -5.482%. As for `NC(=O)CC1CCN(C(=O)NCc2ccc(-c3ccn[nH]3)cc2)CC1`, the figure is 131.5%. Take `Cc1ccc(S(=O)(=O)NC2CNC(=O)C2)cc1C` (stereo not given): the “Percent Effect” value came to -5.685%. For the compound `Cc1cc(C(C)(O)CNC(=O)OC(C)(C)C)c(C)o1` (stereo not given), the “Percent Effect” value is recorded as 0.294%. As for `Cc1ccc(C)c(SCC(=O)Nc2cccc(C(=O)N(C)C)n2)c1`, the figure is -1.523%; as for `Cc1ccc(CN2CCCC3(CCN(Cc4ccoc4)CC3)C2)cc1.O=C(O)C(F)(F)F.O=C(O)C(F)(F)F`, 12.66%; as for `COCC(C)N(C)C(=O)NC1CCN(c2ncccn2)CC1` (stereo not given), 0.8848%. The value for `Cn1cc(N2CC3(COCCN(Cc4ccsc4)C3)OCC2=O)cn1.O=C(O)C(F)(F)F` (stereo not given) was -6.124%. As for `COCCNC(=O)NCc1cc(-c2cccs2)n(C2CCCC2)n1`, the “Percent Effect” value was 108.7%. The value for `CCc1ccc(S(=O)(=O)N2CC3(COC(C)(C)OC3)C2)s1` was -8.267%. As for `COc1ccccc1-c1cc(NC(=O)CC2CCS(=O)(=O)C2)[nH]n1` (stereo not given), the figure is 2.425%; as for `CS(=O)(=O)CCNC(=O)NCCc1cc2ccccc2o1`, -10.03%. The value for `Cc1nnc(CN2CCC(Oc3ccc(F)cc3)CC2)o1` was -12.54%; that for `Cc1nc2ccccc2nc1NCc1nnc2n1CCC2` was -17.33%. On to `Cc1csc(CNC(=O)Cc2ccc3c(c2)OCCO3)n1`, for which the “Percent Effect” value was found to be -1.573%. Take `CCS(=O)(=O)N1CCC2(CN(C(=O)c3cn(C)cn3)C2)C1`: the “Percent Effect” value is -4.508%.

On to `CCc1cnc(CNc2cccc3c2CCN(S(=O)(=O)CC)C3)o1`, for which the “Percent Effect” value amounted to -1.845%.

On to `CN(C)c1ncccc1CNS(=O)(=O)c1cc(F)cc(F)c1`, for which the “Percent Effect” value turned out to be 128.3%. As for `Cc1cnn(CCNCc2nnc(-c3ccccc3)o2)c1`, the figure is 127.3%; as for `CCS(=O)(=O)N1CCCC(c2nccn2Cc2cccnc2)C1` (stereo not given), -2.411%. Consider `O=C1C(NCc2ccccc2O)CCN1Cc1ccccc1` (stereo not given), for which the “Percent Effect” value is given as -5.18%. The value for `Cn1ncc2c1C(COCC1CC1)CN(Cc1cccnc1)C2` (stereo not given) was -4.691%.

For the compound `CC1(C)CN(Cc2nnc(-c3cccnc3)o2)CC[C@]1(C)O`, the “Percent Effect” value is recorded as -0.3969%. As for `CC(C)N(C)Cc1cnc2n1CCN(C(=O)Cc1ccsc1)C2.O=C(O)C(F)(F)F`, the figure is 75.58%; as for `COc1cccc2c1OCC(CNc1cc(N)nc(SC)n1)C2` (stereo not given), 103.8%. As to `CC(C)(C)CC(=O)NC(C)(C(N)=O)c1cccc(Cl)c1` (stereo not given), the “Percent Effect” value came out at 91.43%. The value for `Cc1nn(C)c(C)c1CCC(=O)N(C)Cc1ccc2nsnc2c1` was 27.84%. The value for `COc1ccc(CCn2cnnc2[S+](C)[O-])cc1` (stereo not given) was -1.402%; that for `CC(=O)N1CCCC1c1cc(N2CCN(C3CCCC3)CC2)cc(C)n1` (stereo not given) was 1.456%. The value for `CCc1n[nH]c(C2CN(C(=O)c3cnc[nH]3)CCO2)n1` (stereo not given) was -7.128%. As to `O=C(NC1CC1)c1ccnc(N2CCOC(c3ccc(Cl)cc3)C2)c1` (stereo not given), the “Percent Effect” value was -21.25%. On to `Cc1ccc(C(=O)N2CCOCC2)cc1NCc1ccsc1`, for which the “Percent Effect” value was -10.53%. Take `O=C(O)C(F)(F)F.c1cnc(N2CCO[C@H]3CN(CC4CCOC4)C[C@H]32)cn1` (stereo not given in full): the “Percent Effect” value is listed as 122.8%.

With `COCCN1CCCC1c1nccnc1Nc1nccs1` (stereo not given), the “Percent Effect” value turned out to be 95.24%.

Turning to `O=C(NCCOCCO)c1cccnc1Oc1ccc(Cl)cc1`, the “Percent Effect” value came to 144.4%.

Turning to `CC(=O)NCC(=O)N1CCC2(COCc3c(C)nc(N(C)C)nc32)C1` (stereo not given), the “Percent Effect” value amounted to 108.4%. The value for `CCNC(=O)NC1CN(Cc2ccccc2N(C)C)C[C@@H]1OC` (stereo not given in full) was 0.7877%; that for `Cc1nn(CCn2ccnc2-c2cc3n(n2)CCCNC3)c(C)c1Cl` was 1.548%. The value for `O=C(Cn1cnc2cc3c(cc21)OCCCO3)NCCc1ccccc1` was 66.67%; that for `COCc1ccc(C(=O)N2CCN(CC=C(C)C)[C@@H]3CS(=O)(=O)C[C@@H]32)o1` was -1.241%; that for `COCCN1CCC(NC(=O)Nc2cccc(F)c2)C1` (stereo not given) was -22.85%. As for `O=C(NCC(O)c1ccoc1)Nc1cccs1` (stereo not given), the figure is 112.3%; as for `CN1CCN(C[C@@H]2CN(Cc3c(Cl)cncc3Cl)C[C@@H]2CO)CC1`, -1.243%; as for `CN(C)C(=O)c1cccnc1SCc1ccccc1Cl`, 128.1%.

As to `c1cc(CN2CCCC2)cc(-n2ccnc2-c2ccncc2)c1`, the “Percent Effect” value is given as -6.612%.

As to `CN1CCCN(C(=O)c2cc3c(s2)CCN3C(=O)C2CC2)CC1`, the “Percent Effect” value is on record as 2.998%. As for `COCC1CC2(CCN(Cc3ccoc3)CC2)CN1Cc1ccccn1` (stereo not given), the figure is 97.98%. Regarding `CN(C)C(=O)NCc1cc2n(n1)CCCN(CC1CCCNC1)C2` (stereo not given), the “Percent Effect” value was -1.604%. In the case of `O=C(NCc1ccccc1F)NC1CCCN(c2ncccn2)C1` (stereo not given), the “Percent Effect” value amounted to 7.135%. The value for `Cc1cc(NC(=O)NCC(C(C)C)N2CCOCC2)n(C)n1` (stereo not given) was 115.8%; that for `CCc1n[nH]c(SCC(=O)N2CCc3[nH]nc(C4CCC4)c3C2)n1` was -5.998%. As for `COCC(=O)N[C@H](C)c1onc(-c2ccc(OC)cc2)c1C(=O)O`, the figure is 9.623%. In the case of `CN(CCNC(=O)Nc1ccncc1)C1CCCCC1`, the “Percent Effect” value is listed as -10.45%. As for `CC1C(=O)Nc2cccnc2N1S(=O)(=O)c1cc(F)cc(F)c1` (stereo not given), the figure is -12.84%; as for `CCS(=O)(=O)NCCNC(=O)c1cnc(-c2ccccc2)nc1`, 1.605%; as for `Cc1nnc([C@@]23CCO[C@@H]2CCN(S(=O)(=O)c2ccccc2)C3)o1`, 90.56%. For `COc1ccnc(N2CCN(C(=O)CCc3nccs3)CC2)n1`, the “Percent Effect” value is listed as -9.419%. As for `O=C(NCC1CC1)Nc1cnc2ccc(F)cc2c1O`, the figure is 100.3%; as for `COc1ccc(CN2CCn3cc(CNC(=O)C4CCC4)nc3C2)cc1.O=C(O)C(F)(F)F`, -6.087%; as for `Cn1cccc1C(=O)N1CCC2(CCCN2S(C)(=O)=O)CC1`, -6.458%. Turning to `O=C(CCCc1ccccn1)N1CCCC1c1noc(C2CC2)n1` (stereo not given), the “Percent Effect” value was 105.7%.

As for `Cc1cnn(CC2CCCN2C(=O)CCc2c(C)nc(C)[nH]c2=O)c1` (stereo not given), the “Percent Effect” value is reported as 112.3%.

Take `CN(C)C(=O)C1CCN(c2cncc(-n3cccn3)n2)CC1`: the “Percent Effect” value is recorded as 6.063%. As for `CS(=O)(=O)N1CCC(c2cnc(-c3cn[nH]c3)cn2)CC1`, the figure is 122.9581%; as for `CNS(=O)(=O)c1ccc(CNC(=O)NCC2CCOC2)cc1` (stereo not given), 7.061%; as for `CCc1nc(CN2CCCN(C(=O)c3cncnc3C)CC2)cs1`, 14.37%.

Turning to `Cc1c(Br)cccc1C(=O)NCCC1CCCNC1.Cl` (stereo not given), the “Percent Effect” value came to 6.591%. The value for `Cc1occc1C(=O)N1C[C@@H](C(=O)N2CCCCO2)C[C@H]2OCC[C@H]21` was -3.518%; that for `CS(=O)(=O)NCC1CCCN(C(=O)COCC(F)(F)F)C1` (stereo not given) was -5.002%; that for `CN1CCOC[C@H]1c1nc(C(C)(C)C)c[nH]1` was 12.45%. The value for `CCOC1CC2(CCN(Cc3nccn3C)CC2)C1.O=C(O)C(F)(F)F` was 2.92%; that for `O=C1CCCN1CCCN1CCCCC1Cn1cncn1` (stereo not given) was 3.397%.

With `CNc1nc(C2CCCCN2C(=O)C(C)(C)OC)nc2c1CN(C)CC2` (stereo not given), the “Percent Effect” value is 100.3%.
